From PubChem BioAssay
E coli growth-1 = E. coli V3065 growth inhibition, primary screen, counter-screen for AddAB inhibitor project, absorbance, OD600; 18 h; actives 0.27% (n = 330,000); inhibition, % at 11.9 µM;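 active = inhibition above the campaign's mean inhibition across all tested compounds plus 3 SD, cut at about 9.9% in these data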;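 also: uninfected addAB+ strain grown without phage in ampicillin broth; 0% = DMSO wells and 100% = ciprofloxacin 0.95 µg/ml wells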
E coli growth-2 = E. coli growth inhibition, primary screen, OD600; Escherichia coli growth, 23 h; hits give low values; OD600 absorbance (concentration not given with the values); actives 0.21% (n = 330,000);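 active = OD600 absorbance below the run mean of sample wells minus 3.6 SD, in any replicate, cut at about 0.56 in these data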
AddAB inh = growth inhibition of E. coli expressing H. pylori AddAB, primary screen, AddAB inhibitor project, absorbance; inhibition, % at 11.9 µM; actives 0.29% (n = 330,000); AID 435030, 2010; in the data active = inhibition above about 12%;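 also: 0% = vehicle wells of infected cells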
Tat transport = E. coli Tat export inhibitors, primary screen, MC4100, TorA-mCherry reporter, fluorescence, single point. inhibition, % at 10 µM. AID 488895, 2010. actives 0.036% (n = 340,000);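 active = mean replicate inhibition at least 50% and at least half of replicates individually reaching 50%; inconclusive = only one of the two criteria met; inactive = neither criterion met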;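 also: exported cargo escapes ClpAP degradation while cytoplasmic cargo is degraded and loses fluorescence; 0% = median of neutral control wells and 100% = median of NaSCN control wells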
phage Ecoli inh = growth loss of phage-infected E. coli, primary screen, RecBCD inhibitor project, absorbance, with phage, HTS; actives 0.26% (n = 360,000); inhibition, % at 11.9 µM; in the data active = inhibition above about 11%
RecBCD conf = growth loss of phage-infected RecBCD+ E. coli, confirmation, RecBCD inhibitor project, absorbance, E. coli V66, T4 gene 2 phage. shares compounds with phage Ecoli inh. E. coli V66 + T4 2- phage, growth OD. inhibition, % at 11.9 µM. actives 45% (n = 890);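 active = mean inhibition over triplicates exceeding the hit threshold derived in the original primary screen, cut at about 11% in these data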
Ecoli viability = E. coli viability inhibition, counter-screen for RecBCD inhibitor project, absorbance, high throughput. absorbance (OD) growth. actives 29% (n = 890). inhibition, % at 11.9 µM. shares compounds with phage Ecoli inh. AID 651983, 2013; in the data active = inhibition above about 20%;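 also: E. coli strain V66 grown with compound alone and no phage infection; 0% = bacteria with DMSO vehicle only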
AddAB counter = growth loss of phage-infected AddAB-carrying E. coli, confirmation, counter-screen for RecBCD inhibitor project, absorbance, E. coli V3065, T4 phage; shares compounds with phage Ecoli inh; E. coli expressing H. pylori AddAB + T4 phage, OD growth; gene 2 mutant T4, recBCD-deleted host; AID 651984, 2013; actives 45% (n = 890); inhibition, % at 11.9 µM;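 active = mean inhibition above the solvent-only control wells' mean plus 3 SD, cut at about 22% in these data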;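 also: higher means less bacterial growth from phage killing when AddAB is blocked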
Active calls of the source: *; ? = inconclusive; / = no result given; ! = not active in a repeat. In the library only some 0.5% were active in any assay of this set; here they are far more common.

SMILES	E coli growth-1	E coli growth-2	AddAB inh	Tat transport	phage Ecoli inh	RecBCD conf	Ecoli viability	AddAB counter
CC(=O)NC(c1ccc(C)cc1)c1cc(Cl)c2cccnc2c1O (stereo not drawn)	/	/	/	-8	21*	12*	16	17
FC(F)(F)c1cccc(NC(=S)NCc2ccc(Cl)cc2)c1	7	0.66	8	-1	13*	7	7	10
Cc1nc(N/N=C/c2ccccn2)sc1C	18*	/	20*	/	16*	1	3	16
CCn1cc(C(=O)Nc2ccccc2)c(=O)c2ccc(C)nc21	-1	0.75	5	/	/	/	/	/
O=C(Nc1ccccc1)Nc1ccc(Br)c(Cl)c1	7	0.58	7	-5	12*	7	7	5
Nc1nc(N)nc(-c2ccc([N+](=O)[O-])o2)n1	/	0.51*	/	-8	103*	64*	89*	98*
COc1ccc(-c2nn(CCC(=O)O)cc2/C=N/NC(N)=S)cc1	-2	/	-1	6	73*	-1	-1	4
CC(=NN(C)C)c1ccc(OCCOc2ccc([N+](=O)[O-])cc2)cc1	/	0.67	/	/	/	/	/	/
CCC(NC(=O)Nc1nnc(C(F)(F)F)s1)(C(F)(F)F)C(F)(F)F	9	0.61	5	-21	12*	10	10	9
Fc1ccc(CN2CCCN(Cc3nc(-c4ccc5c(c4)OCO5)no3)CC2)cc1	0	0.66	3	-2	4	/	/	/
O=C(NCc1ccccc1)C(c1ccccc1)N(C(=O)c1csnn1)C1CC1 (stereo not drawn)	1	0.71	3	-2	3	/	/	/
NC(CO)c1nnc(C(CCC(=O)O)NC(=O)C2CCNCC2)o1 (stereo not drawn)	/	0.71	/	/	/	/	/	/
CCCC[n+]1ccn(-c2nc3ccccc3nc2[N-]S(=O)(=O)c2cccs2)c1	0	0.67	-1	-2	97*	2	2	-2
Cc1ccc(-c2nc3ccc([N+](=O)[O-])cc3[nH]2)cc1	3	0.53	7	0	5	/	/	/
O=[N+]([O-])c1ccc(O)c(C=Nn2cnnc2)c1	/	0.63	/	/	/	/	/	/
O=C(O)c1nn(CCSc2ccccc2F)c(=O)c2ccccc12	0	0.7	-1	-4	37*	-5	-5	0
CC(CCc1ccco1)NC(=O)Cn1ncc2c(=O)oc3ccccc3c21 (stereo not drawn)	-2	0.67	4	0	99*	-4	-4	-4
O=C1C(F)=CC(COC(c2ccccc2)(c2ccccc2)c2ccccc2)OC1n1cc(F)c(=O)[nH]c1=O (stereo not drawn)	/	/	/	-4	12*	9	1	26*
Cc1nc(N)nc(N)c1/C=C/C(C)(C)c1ccc(Cl)cc1	/	0.069*	/	23	100*	82*	89*	100*
Cc1c(Cl)sn(-c2ccc(Cl)cc2)c1=O	/	0.062*	/	?	98*	99*	100*	100*
Cc1cccc(C(=O)Nc2cccc(C(=O)NN=Cc3ccncc3)c2)c1	/	0.67	/	/	/	/	/	/
O=c1oc(Nc2cccc(F)c2)nc2ccccc12	1	0.67	4	-7	2	/	/	/
Cc1ccc(-c2cnc(C(O)c3cc(C)cc(C)c3)[nH]2)cc1 (stereo not drawn)	/	/	/	/	17*	11*	14	14
CCCC(=O)NC(c1ccc(OC)c(OC)c1)c1cc(Cl)c2cccnc2c1O (stereo not drawn)	11*	0.66	8	-5	14*	10	13	19
CC(NC(=S)NC1CCCCC1)C(c1cccs1)N1CCOCC1 (stereo not drawn)	1	0.69	3	3	-2	/	/	/
SMILES	E coli growth-1	E coli growth-2	AddAB inh	Tat transport	phage Ecoli inh	RecBCD conf	Ecoli viability	AddAB counter
Cc1cc(C(O)c2ncc(-c3ccc(Oc4ccccc4)cc3)[nH]2)ccc1F (stereo not drawn)	/	/	/	/	11*	1	4	4
COc1cccc(C(Nc2ccccc2)c2ccc3ccc(C)nc3c2O)c1 (stereo not drawn)	/	/	/	/	12*	5	7	5
COC(=O)C(CC(C)C)N(Cc1ccccc1)S(=O)(=O)N(Cc1ccc(OC)cc1)C(CC(C)C)C(=O)OC (stereo not drawn)	/	0.72	/	/	/	/	/	/
O=C(C=NNC(=O)c1ccc(Cl)cc1Cl)c1ccccc1	/	0.71	/	/	/	/	/	/
Cc1ccc(-c2nc3ccccc3c(=O)n2O)cc1	-2	0.64	-1	2	-1	/	/	/
N#CCC(=O)NN=Cc1cn(Cc2ccc(Cl)c(Cl)c2)c2ccccc12	/	0.66	/	/	/	/	/	/
Cc1noc(C)c1NC(=O)Nc1cccc2c1OC(CN(C)S(=O)(=O)c1c(C)noc1C)C(C)CN(C(C)CO)C2=O (stereo not drawn)	/	0.7	/	/	/	/	/	/
O=C(Nc1ccc(Cl)c(Cl)c1)Nc1nccs1	2	/	0	1	4	/	/	/
CCc1nnc(NC(=O)C(NC(=O)c2cccc(S(=O)(=O)N3CCOCC3)c2)C(C)C)s1 (stereo not drawn)	/	0.65	/	/	/	/	/	/
COc1ccc(C=NNC(=O)CNC(=O)/C=C/c2ccco2)cc1OC	/	0.7	/	/	/	/	/	/
Cc1c(Cl)cccc1NC(=S)N1CCN(c2ncccn2)CC1	-3	0.69	1	-8	3	/	/	/
O=C(NNC(=S)NC(=O)c1ccco1)c1ccc(NC(=O)c2ccccc2)cc1	3	0.57	1	-8	0	/	/	/
O=C(CN1C(=O)C(=Cc2cccc(Br)c2)SC1=S)Nc1cccnc1	/	0.75	/	/	/	/	/	/
Cc1noc(C)c1COC(=O)c1cc(S(=O)(=O)N2CCOCC2)ccc1Cl	2	0.68	-4	22	3	/	/	/
NCCc1cnc[nH]1	1	0.65	1	-5	13*!	-6	-8	2
Cc1ccc(S(=O)(=O)N2C(c3cccc(C)c3)CC=C(C(=O)O)C2c2ccc(Cl)cc2)cc1 (stereo not drawn)	/	0.67	/	/	/	/	/	/
Cc1ccc(C(=O)NNC(=O)c2cc3ccccc3cc2O)cc1	-1	0.66	11	-11	7	/	/	/
Nc1ccc(Cn2ccc3c4c(N)nc(N)nc4ccc32)cc1	/	/	/	17	100*	103*	105*	105*
CCc1ccc(NC(=O)CCC(=O)N2CCSc3ccccc32)cc1	4	0.67	6	7	14*	-3	-3	2
C=CCn1c(=O)c(C(=O)NCCc2ccccc2)c(O)c2ccccc21	13*	0.65	10	7	13*	6	10	8
